Screens from PubChem BioAssay.
An excerpt weighted towards active compounds, which were near 1.8% of everything screened.
TrxR1 substrate: qHTS Assay for Substrates of Mammalian Selenoprotein Thioredoxin Reductase 1 (TrxR1): qHTS. purified TrxR1 substrate turnover, NADPH consumption readout. Potency, µM (doses to about 114 µM), inactives show at the highest dose activity change, negative = substrate turnover. 390,000 compounds, 0.01% hits; also: potency is read from the fitted curve at half-maximal effect; % is scaled to controls: 0 for no effect and ±100 for the full control effect; nearly all actives have a fitted effect of over 50% in size
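Rat TrxR1, dispensed at 90 nM, was prereduced with 400 uM NADPH (final) for 5 min at ~22 deg C, then incubated with compound 15 min before 400 uM selenite. A first-read NADPH fluorescence drop versus no-compound background flagged substrates.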
Vif-A3G inh: qHTS for Inhibitors of Vif-A3G Interactions: qHTS | DNA dC->dU-editing enzyme APOBEC-3G (Homo sapiens), Q9HC16 | HeLa A3G-eYFP + Vif (tagged APOBEC3G with the HIV-1 protein that degrades it), YFP fluorescence, overnight | Potency, µM (doses to about 46.1 µM), for the others: at the top dose activity, negative = active, usual class: inhibitors | 410,000 compounds, 0.076% hits; also: potency is read from the fitted curve at half-maximal effect; % is scaled to controls: 0 for no effect and ±100 for the full control effect; nearly all actives have a fitted effect of over 60% in size
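Read-out is eYFP fluorescence (Ex 488/Em 500-530) from Vif-expressing HeLa A3G-eYFP cells; more signal means A3G escaped Vif-mediated degradation. Cells plated overnight, compound pinned in, incubated overnight at 37 deg C.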
VDR inh: Inhibitors of the vitamin D receptor (VDR): qHTS | VDR-SRC2-3 peptide fluorescence polarization, 2 h | 400,000 compounds, 0.93% hits | Potency, µM, for the others: max response, negative = inhibition, most hits filed as inhibitors; also: potency is read from the fitted curve at half-maximal effect; % is scaled to controls: 0 for no effect and ±100 for the full control effect
Target sequence (P11473 whole entry, looked up): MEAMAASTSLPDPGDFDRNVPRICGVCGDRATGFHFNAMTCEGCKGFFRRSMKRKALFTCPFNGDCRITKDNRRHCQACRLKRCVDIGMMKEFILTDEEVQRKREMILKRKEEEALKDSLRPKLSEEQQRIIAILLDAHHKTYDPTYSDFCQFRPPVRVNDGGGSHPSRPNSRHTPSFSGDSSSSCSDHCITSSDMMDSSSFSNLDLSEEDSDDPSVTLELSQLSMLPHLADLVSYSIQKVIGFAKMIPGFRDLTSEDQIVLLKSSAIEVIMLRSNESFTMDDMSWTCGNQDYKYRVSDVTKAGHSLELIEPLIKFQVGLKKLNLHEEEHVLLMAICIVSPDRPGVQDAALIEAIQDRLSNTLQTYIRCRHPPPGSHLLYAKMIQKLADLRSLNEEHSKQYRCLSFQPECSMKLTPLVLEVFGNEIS
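Inhibition of the VDR/SRC2-3 peptide interaction is quantified by fluorescence polarization. Compounds (23 nl, pintool) incubate with the reagents for 2 hours at ambient room temperature.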
Vif-APOBEC3F blk: qHTS for Inhibitors of Vif-A3F Interactions: qHTS; AID 602313, 2012; 390,000 compounds, 0.2% hits; Potency, µM (highest dose often 46.1 µM), without a hit: top-dose activity, negative = active; HeLa A3F-eYFP + Vif (tagged APOBEC3F with the HIV-1 protein that degrades it), YFP fluorescence increase; also: potency is read from the fitted curve at half-maximal effect; % of control where 0% means no effect; nearly all actives have a fitted effect of over 65% in size
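HeLa cells stably expressing A3F-eYFP plus Vif, plated and incubated overnight at 37 deg C, then exposed to compounds overnight at 37 deg C. Blocked degradation read as raised yellow fluorescence (Ex 488/Em 500-530).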
rTrxR1 inhibitor: qHTS Assay for Inhibitors of Mammalian Selenoprotein Thioredoxin Reductase 1 (TrxR1): qHTS; Thioredoxin reductase 1, cytoplasmic (Rattus norvegicus), O89049; recombinant rTrxR1, NADPH fluorescence consumption, selenite substrate; Potency, µM (series often up to 114 µM), without a hit: at the top dose activity change, negative = inhibition, hits mostly inhibitors; 390,000 compounds, 1% hits; AID 588453, 2011; also: potency is read from the fitted curve at half-maximal effect; % is scaled to controls: 0 for no effect and ±100 for the full control effect; nearly all actives have a fitted effect of over 65% in size
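Rat TrxR1 (90 nM in the dispensed reagent) was pre-reduced with 400 uM NADPH for 5 min at room temperature, then incubated with compound for 15 min. After 400 uM selenite was added, NADPH fluorescence (Ex 340/Em 450 nm) was followed for 8 min.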
USP1-UAF1 confirm: Inhibitors of USP1/UAF1: Hit Validation in Primary Assay; Ub-Rhodamine cleavage, fluorescence kinetic read; 50 compounds, 50% hits; shares compounds with VDR inh; Potency, µM (top dose mostly 114 µM), for inactives: top-dose activity change, negative = inhibition, hits mostly inhibitors
VDR confirm: qHTS for Inhibitors of the vitamin D receptor (VDR): Hit Validation in Primary Screen. shares compounds with VDR inh. VDR-coactivator inhibition assay, qHTS confirmation. Potency, µM, actives largely listed as inhibitors. 840 compounds, 89% hits. AID 602199, 2012; also: potency is read from the fitted curve at half-maximal effect
VDR FP: qHTS for Inhibitors of the vitamin D receptor (VDR): Hit Validation using a Fluorescein Assay. 840 compounds, 48% hits. Potency, µM (highest dose often 57.1 µM), for inactives: top-dose activity change, negative = inhibition, hits mostly inhibitors. VDR-coactivator binding, fluorescein fluorescence polarization. shares compounds with VDR inh; also: potency is read from the fitted curve at half-maximal effect
VDR bla reporter: qHTS for Inhibitors of the vitamin D receptor (VDR): Hit Validation using a Beta-Lactamase Assay; shares compounds with VDR inh; Potency, µM (doses to about 46.1 µM), for the others: at the top dose activity change, negative = inhibition, usual class: inhibitors; 840 compounds, 23% hits; VDR beta-lactamase reporter cells, FRET ratio; cells co-treated with VDR agonist LG190178; AID 602202, 2012; also: potency is read from the fitted curve at half-maximal effect; % is scaled to controls: 0 for no effect and ±100 for the full control effect
VDR cytotox: qHTS for Inhibitors of the vitamin D receptor (VDR): Hit Validation using a Cytotoxicity Assay. shares compounds with VDR inh. AID 602204, 2012. 840 compounds, 18% hits. cytotoxicity counter-screen, cell viability, qHTS. Potency, µM (top dose mostly 48.3 µM), inactives show top-dose activity change, negative = cytotoxicity, actives largely listed as cytotoxic;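 also: potency is read from the fitted curve at half-maximal effect; plate controls were DMSO for no effect and high-concentration cycloheximide for full effect; nearly all actives have a fitted effect of over 75% in size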
The depositor's hits bear a star; ? = inconclusive; / = no result shown; [ ] = another dose, or the depositor's remark. Calls follow the shape of the dose curve; as a rule, active = well fitted curve in the direction sought with a large enough effect; inconclusive = small, poorly fitted or top-dose-only effect, or another doubt; inactive = no such curve, though single readings can be large; an effect the other way counts as inactive or inconclusive.

SMILES | TrxR1 substrate | Vif-A3G inh | VDR inh | Vif-APOBEC3F blk | rTrxR1 inhibitor | VDR confirm | VDR FP | VDR bla reporter | VDR cytotox | others
O=[N+]([O-])c1ccc2c(c1)C=C/C2=C\c1ccc(C=S)cc1 | 0% | 0% | / | / | -27% | / | / | / | /
N#Cc1c(C(F)(F)F)cc(-c2ccc(Cl)c(Cl)c2)nc1SCCN1CCOCC1 | 4% | -11% | -11% | ? | -16% | / | / | / | /
CSCC[C@H](NC(=O)[C@H](CC(C)C)NC(=O)[C@H](CO)NC(=O)[C@H](CCC(=O)O)NC(=O)[C@H](CC(C)C)NC(=O)[C@H](Cc1ccc(O)cc1)NC(=O)[C@H](CCCCN)NC(=O)[C@H](CCCCN)NC(=O)[C@H](C)NC(=O)[C@H](CO)NC(=O)[C@H](CC(C)C)NC(=O)[C@H](CCC(N)=O)NC(=O)CNC(=O)[C@H](CC(C)C)NC(=O)[C@H](CC(C)C)NC(=O)[C@H](CCCCN)NC(=O)[C@H](CO)NC(=O)[C@H](Cc1ccccc1)NC(=O)[C@H](CC(=O)O)NC(=O)[C@H](CO)NC(=O)[C@@H](NC(=O)[C@H](Cc1ccccc1)NC(=O)[C@@H](NC(=O)CNC(=O)[C@H](CC(=O)O)NC(=O)[C@H](C)NC(=O)[C@@H](N)Cc1cnc[nH]1)C(C)C)[C@@H](C)O)C(N)=O | / | / | -5% | / | / | / | / | / | /
O=c1nc(/C=C/c2cc([N+](=O)[O-])ccc2Cl)cc(C(F)(F)F)[nH]1 | -4% | -2% | ? | -3% | ? | 3.2* | 3.2µM* | ? | -6%
Cc1nnc(Sc2cc(NCCO)c([N+](=O)[O-])c3nonc23)s1 | -5% | -13% | 22µM* | 11% | 0.32µM* | 4.2* | ? | ? | ?
COc1ccc(-n2nc(C(=O)NCCc3ccc(OC)c(OC)c3)c3c4ccccc4n(C)c3c2=O)cc1 | 38% | -5% | -6% | 14% | 14% | / | / | / | /
O=C(NC1CCCCC1)C(c1ccncc1)N(Cc1ccc(F)cc1)C(=O)c1ccccn1 (centres undefined) | -2% | 1% | -1% | 1% | -18% | / | / | / | /
CCOC(=O)C(CN1CCCC1)c1ccccc1 (centres undefined) | -1% | 3% | -10% | 5% | 10% | / | / | / | /
CCc1nnc(NC(=O)CSc2nc3c([nH]c4ccccc43)c(=O)n2-c2ccc(Cl)cc2)s1 | 6%[57.1 µM] | -12% | 2% | -8% | 25%[57.1 µM] | / | / | / | /
Cc1cccc2cc3c(nc12)SC(=NCC1CCCO1)N(Cc1ccco1)C3 (centres undefined) | 100% | -20% | ? | 0% | 3.5µM* | 14* | 6.3µM* | 21µM* | ?
C=CCn1cccc(/C=C/C(=O)c2ccc(C(C)(C)C)cc2)c1=S | -1% | -20% | ? | 2% | -28% | 7.1* | 7.1µM* | ? | ?
Cc1nc2n(c(=O)c1CCN1CCC(c3noc4cc(F)ccc34)CC1)CCC[C@@H]2O | 0% | 2% | / | / | 8% | / | / | / | /
CCN(CC)c1ccc2cc(-c3nc(-c4ccc(OC)cc4)cs3)c(=O)oc2c1 | -18% | 6% | -12% | -105% | ? | / | / | / | /
O=C(Nc1ccc(F)cc1)c1nc(S(=O)(=O)Cc2ccccc2)ncc1Cl | 1% | ? | ? | 2% | 3.5µM* | 3.5* | 2.8µM* | 3.3µM* | 19µM*
